Measurements taken from PubChem BioAssay (Tox21).
Activity calls are given as the source filed them. The call rests on the fitted dose curve.

assay: G protein-coupled receptor (GPCR) small molecule agonists, calcium flux assay: HEK293 wild type cell line counter screen (AID 1920065); conditions: HEK293 WT calcium flux, fluorescence, agonist mode; series mostly up to 57.6 µM; activation: at the top concentration
Text: U.S. Tox21 Program National Center for Advancing Translational Sciences [NCATS] Division of Preclinical Innovation [DPI] U.S. Environmental Protection Agency [EPA] National Institutes of Environmental Health Sciences [NIEHS] National Toxicology Program [NTP] U.S. Food and Drug Administration [FDA] Assay overview: The increased intracellular calcium release that occurred upon G protein-coupled receptor (GPCR) activation led to the frequent use of calcium flux assays to detect GPCR activation. For the purpose of studying and screening compounds that may activate GPCR, receptor-overexpressing models were typically generated using Hek293 wild-type (WT) cells. In order to eliminate the compounds that may have induced calcium release for non-specific activation, a counter-assay utilizing calcium flux on Hek293 WT cells was performed. The data were formulated in order to serve as a control for any calcium flux detection utilizing Hek293 cells with either GPCR overexpression or gene modification. The procurement of Hek293 WT cells from ATCC. Fluorescence intensity can be utilized to determine the activation of the compound in a calcium flux assay. As a counter control, this cell line was utilized to screen the Tox21 10K compound library.
Assay Protocol Summary: Hek293 cells were dispensed at 1500cells/4uL/well in 1536-well black wall/clear bottom plates using a multidrop dispenser. After the assay plates were incubated at a 37 C/5% CO2 incubator for 18 hours, 4 uL of Calcium Dye Solution was added to each well. The plates were incubated at 37 C for 1 hour. For agonist mode, 23 nL of compounds dissolved in DMSO, positive control (ATP) or DMSO only was transferred to the assay plate by a pin tool station. The fluorescence intensity in the plates was measured using FDSS 7000EX kinetic plate reader with a filter set of Ex/Em=480/540 for 3 min at 1 sec intervals. Each test compound was measured at 15 concentrations and in triplicates.
On the % scale 0 is the no-effect control and ±100 the full control effect.

**Q.** For `O=C1CN=C(c2ccccc2)c2cc([N+](=O)[O-])ccc2N1`, which “activation” value is on record?
**A.** The value was 0.413% [at 26.5 µM] (inactive).

**Q.** With `C[C@]12CC[C@H]3[C@@H](CCC4=CC(=O)CC[C@@H]43)[C@@H]1CC[C@@H]2OC(=O)CCc1ccco1` as the compound, how does the “activation” value read?
**A.** Its value is -1.64% [at 26.5 µM] (inactive).

**Q.** Which “activation” value does the source give for `O=C(C(Cl)(Cl)Cl)C(Cl)(Cl)Cl` here?
**A.** Its value is 0.177% (inactive).

**Q.** For `CC(C)(C)OO`, which “activation” value is on record?
**A.** Its value is -0.181% (inactive).

**Q.** With `CNC(=O)/C=C(\C)OP(=O)(OC)OC` as the compound, how does the “activation” value read?
**A.** The value was 0.853% (inactive).

**Q.** Which “activation” value does the source give for `CC(CC(C#N)(c1ccccc1)c1ccccc1)N(C)C` (stereo not given) here?
**A.** Its value is 0.184% (inactive).

**Q.** With `c1ccc2nc(N3CCNCC3)ccc2c1` as the compound, how does the “activation” value read?
**A.** Its value is -0.332% [at 26.5 µM] (inactive).

**Q.** Which “activation” value does the source give for `CCNP(=S)(OC)O/C(C)=C/C(=O)OC(C)C` (stereo not given) here?
**A.** The value was -2.28% (inactive).

**Q.** For `CC(=O)/C=C/c1ccc2c(c1)OCO2`, which “activation” value is on record?
**A.** Its value is -0.809% (inactive).

**Q.** Which “activation” value does the source give for `C=CC(=C)C` here?
**A.** The value was -0.0434% (inactive).

**Q.** With `CCO/N=C(\CC)C1=C(O)CC(c2c(C)cc(C)cc2C)CC1=O` (stereo not given) as the compound, how does the “activation” value read?
**A.** The value was -1.86% (inactive).

**Q.** With `O=C(O)c1c(Cl)ccc2cc(Cl)cnc12` as the compound, how does the “activation” value read?
**A.** The value was -1.7% (inactive).

**Q.** For `CC(C)(C)C(=O)C(Oc1ccc(Cl)cc1)n1cncn1` (stereo not given), which “activation” value is on record?
**A.** Its value is 3.26% (inactive).

**Q.** With `CCOP(=O)(OCC)O/C(=C/Cl)c1ccc(Cl)cc1Cl` as the compound, how does the “activation” value read?
**A.** Its value is -2% (inactive).

**Q.** For `O=C(CCl)Nc1ccccc1`, which “activation” value is on record?
**A.** Its value is 2.54% (inactive).

**Q.** With `O=C(O)c1cc(I)cc(I)c1I` as the compound, how does the “activation” value read?
**A.** Its value is 1.92% (inactive).

**Q.** For `[Cl][Sn]([c]1ccccc1)([c]1ccccc1)[c]1ccccc1`, which activation is on record?
**A.** Its activation is 4.28% [at 11.8 µM] (inactive).

**Q.** For `CCCN1CCC[C@@H]2Cc3nc(N)ncc3C[C@H]21`, which “activation” value is on record?
**A.** Its value is 0.0559% [at 26.5 µM] (inactive).

**Q.** With `CCOC(=O)NC(O)C(Cl)(Cl)Cl` (stereo not given) as the compound, how does the “activation” value read?
**A.** The value was 0.687% [at 26.5 µM] (inactive).

**Q.** Which “activation” value does the source give for `CCCCNP(N)(N)=S` here?
**A.** Its value is 0.0696% (inactive).

**Q.** With `CCC(C)c1cc([N+](=O)[O-])cc([N+](=O)[O-])c1OC(=O)C=C(C)C` (stereo not given) as the compound, how does the “activation” value read?
**A.** The value was 0.759% (inactive).

**Q.** With `O=[N+]([O-])c1ccc2c3c(cccc13)CC2` as the compound, how does the “activation” value read?
**A.** The value was -1.9% (inactive).

**Q.** For `CC[C@H]1C[C@@H]2C[C@H]3c4[nH]c5ccc(OC)cc5c4CCN(C2)[C@@H]13`, which “activation” value is on record?
**A.** Its value is -0.813% (inactive).

**Q.** Which “activation” value does the source give for `O=S(=O)(Cl)c1ccccc1` here?
**A.** The value was -1.01% (inactive).

**Q.** Which Potency does the source give for `CCCN(CCC)c1c([N+](=O)[O-])cc(C(F)(F)F)cc1[N+](=O)[O-]` here?
**A.** The Potency was “inactive”.

**Q.** For `O=S(=O)(C(Cl)(Cl)Cl)C(Cl)(Cl)Cl`, which “activation” value is on record?
**A.** The value was 1.35% (inactive).

**Q.** Which “activation” value does the source give for `Cc1ccccc1CO[C@@H]1C[C@@]2(C(C)C)CC[C@]1(C)O2` here?
**A.** Its value is 3.1% (inactive).

**Q.** With `CS(=O)(=O)c1ccc(C(=O)C2C(=O)CCCC2=O)c([N+](=O)[O-])c1` as the compound, how does the “activation” value read?
**A.** Its value is 1.38% (inactive).

**Q.** With `CCOC(=O)c1ncn2c1CN(C)C(=O)c1c(I)cccc1-2` as the compound, how does the “activation” value read?
**A.** The value was 0.158% [at 26.5 µM] (inactive).

**Q.** For `O=[N+]([O-])c1ccc(Cl)c(Cl)c1Cl`, which “activation” value is on record?
**A.** Its value is -0.226% (inactive).

**Q.** With `CC(C)(C)c1ccc(CCOc2ncnc3ccccc23)cc1` as the compound, how does the “activation” value read?
**A.** Its value is 0.244% (inactive).

**Q.** For `CCOP(=S)(OCC)Oc1cc(Cl)c(Br)cc1Cl`, which “activation” value is on record?
**A.** Its value is -1.33% (inactive).

**Q.** With `COc1ccc(Cc2nccc3cc(OC)c(OC)cc23)cc1OC` as the compound, how does the “activation” value read?
**A.** The value was 0.825% [at 26.5 µM] (inactive).

**Q.** With `NC(=O)CS(=O)C(c1ccccc1)c1ccccc1` (stereo not given) as the compound, how does the “activation” value read?
**A.** Its value is 0.891% [at 26.5 µM] (inactive).

**Q.** For `CC(C)=CCOc1c2occc2cc2ccc(=O)oc12`, which “activation” value is on record?
**A.** Its value is -1.08% [at 26.5 µM] (inactive).

**Q.** With `S=C=Nc1cccc2ccccc12` as the compound, how does the “activation” value read?
**A.** The value was 0.201% (inactive).

**Q.** Which “activation” value does the source give for `C[N+](C)(C)CCCl` here?
**A.** The value was 1.78% (inactive).

**Q.** Which “activation” value does the source give for `CCCCOC(=O)[C@@H](C)Oc1ccc(Oc2ccc(C#N)cc2F)cc1` here?
**A.** The value was -0.0997% (inactive).

**Q.** Which “activation” value does the source give for `CC1(C)[C@H](C=C(Cl)Cl)[C@@H]1C(=O)O[C@@H](C#N)c1cccc(Oc2ccccc2)c1` here?
**A.** The value was 0.0939% (inactive).

**Q.** Which “activation” value does the source give for `CCCCN(N=O)C(=N)N[N+](=O)[O-]` here?
**A.** Its value is 0.0506% (inactive).
